# Assay results published in PubChem BioAssay AID1259422 (The Scripps Research Institute Molecular Screening Center, 2018).
# The whole screen tested about 640,000 compounds, of which about 9,300 (1.5%) were called active. Rule as the data show it: active = inhibition above about 32%; inactive = the rest. The full list was thinned out, with actives kept by preference.
# Assay: TEAD-YAP interaction inhibition, primary screen, TEAD-YAP interaction inhibitor project, luminescence, HEK-TIYL cells (AID 1259422);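 also: 0% = median of test compound wells and 100% = reference inhibitor wells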
# Conditions: TEAD-Gal4/YAP UAS-luciferase luminescence, at 9.12 µM, stronger effect = higher value
row,Structure (SMILES),inhibition
1,CCCCCCc1cc2cc(-c3cn4c(n3)sc3cc(Cl)ccc34)c(=O)oc2cc1O,-3.76% (inactive)
2,CC(C)[C@@H](CO)Nc1ccc2ncc(-c3ccc(O)cc3)n2n1,-7.09% (inactive)
3,COc1ccc2ncc(S(=O)(=O)c3ccc(C)cc3)c(N3CCOCC3)c2c1,-1.64% (inactive)
4,O=C(CN1C(=O)c2ccccc2C1=O)Nc1ccc(O)cc1,-11.7% (inactive)
5,Clc1ccc(-c2cc(NCCCn3ccnc3)ncn2)cc1,-76.3% (inactive)
6,CCS(=O)(=O)Nc1cccc(N2CCC(NCCn3nc(C)cc3C)CC2)c1,2.36% (inactive)
7,CC1=NN(c2ccccc2)C(=O)C1N=Nc1c(C)n[nH]c1C (centres undefined),38.6% (active)
8,O=C(NCCc1ccccc1)C(=O)Nc1ccccc1F,-44.1% (inactive)
9,COc1ccccc1N1CCN(c2c(-c3ccc(Cl)cc3)c(=O)c2=O)CC1,70.2% (active)
10,OCc1cccc(-c2cnn3c(NCc4cccs4)ccnc23)c1,102% (active)
11,Nc1c(C(=O)NCc2ccccc2)nnn1Cc1cccc(Cl)c1,37% (active)
12,C=CCOC(=O)c1sc(N2C(=O)C(=O)/C(=C(/O)c3ccccc3)C2c2ccc(C)cc2)nc1C (centres undefined),7.19% (inactive)
13,CCNc1nc(C)cc(Nc2ccc(N3CCOCC3)cc2)n1,1.76% (inactive)
14,CCN(CC)C(=O)C1CCCN(c2ncnc3c2cnn3-c2ccccc2)C1 (centres undefined),34.1% (active)
15,Cc1ccc(/C=N/NC(=O)c2ccc(Cl)cc2O)o1,-20.5% (inactive)
16,CCN(CC)CCNC(=O)c1c(CSc2ccccc2)n(C)c2cc(Br)c(OC)cc12,6.43% (inactive)
17,CC(=O)Oc1ccc2occ(C(=O)c3ccc(C)cc3)c2c1,41% (active)
18,C=CCn1c(NCCCN(C)C)cc(=O)n(C)c1=O,1.12% (inactive)
19,COc1cc(C2C(C#N)=C(N)Oc3n[nH]c(-c4cc(OC)c(OC)c(OC)c4)c32)ccc1OC(=O)N1CCOCC1 (centres undefined),12.5% (inactive)
20,Cc1cccc(C)c1-n1c(N)c(C(=O)Nc2cccc(Cl)c2)sc1=S,-13.7% (inactive)
21,CCCOc1ccc(N2C(=O)CC(NCCc3ccc(Cl)cc3)C2=O)cc1 (centres undefined),-11% (inactive)
22,O=C(c1c[nH]c(=O)n(-c2ccc(F)c(Cl)c2)c1=O)N1CCCc2ccccc21,38.2% (active)
23,O=c1oc2ccccc2cc1-c1cn2c(n1)sc1cc(Cl)ccc12,62.5% (active)

row,Structure (SMILES),inhibition
1,COc1ccccc1C1C2=C(COC2=O)Nc2c1c(=O)n(C)c(=O)n2C (centres undefined),6.62% (inactive)
2,O=C(/C=C/c1ccc2c(c1)OCCO2)c1ccc(O)cc1,63.9% (active)
3,CC(=O)Nc1ccc(Nc2cc(Nc3ccccn3)nc(N)n2)cc1,-12.6% (inactive)
4,Nc1nc(Cn2c(-c3nonc3N)nc3ccccc32)nc(N2CCCCC2)n1,5.35% (inactive)
5,COc1cccc(-c2cnc3c(Nc4ccc(C(N)=O)cc4)nccn23)c1,-21.2% (inactive)
6,CC(C#N)OC(=O)c1ccc(N2CC(O)=C(c3nc4ccccc4s3)C2=N)cc1 (centres undefined),5.73% (inactive)
7,Cc1c(C(=O)Nc2ccc(F)cc2F)sc2ncnc(N3CCc4ccccc4C3)c12,12.9% (inactive)
8,Cc1cc(C)c(OCCn2c(-c3ccc(Cl)cc3)nc3ccccc3c2=O)c(C)c1,-10.6% (inactive)
9,CCOc1cc(C#N)ccc1OCC(=O)Nc1ccc(C)cc1C,15.8% (inactive)
10,O=C(CCCN1CCc2ccccc2C(O)(c2ccccc2)C1)c1ccc(F)cc1 (centres undefined),-4.26% (inactive)
11,COc1ccc(CNC(=O)CC(C)C)cc1,-2.6% (inactive)
12,CC1=NN(c2ccccc2)C(=O)C1/C=C1\SC(=O)NC1=O (centres undefined),13.7% (inactive)
13,CCN1CCSc2ccc(C(=O)NCCCOC)cc21,0.64% (inactive)
14,CC(=O)Nc1ccc(Nc2ncnc3nc(-c4c(C)noc4C)[nH]c23)cc1,-7.16% (inactive)
15,Cc1ccc(N=C2NC(=O)/C(=C\c3ccc(-c4ccccc4[N+](=O)[O-])o3)S2)c(C)c1,-2.23% (inactive)
16,O=[N+]([O-])/C=C/c1ccc2c(ccn2Cc2ccccc2)c1,33.9% (active)
17,COCCNC(=O)/C(=C/c1cccc([N+](=O)[O-])c1)c1ccccc1,-2.61% (inactive)
18,Cc1nc2scc(-c3cccs3)c2c(=O)n1N,4.54% (inactive)
19,COc1ccc(-c2nc(C)cc(Nc3cc(OC)c(OC)c(OC)c3)n2)cc1,46.8% (active)
20,Cc1ccc(NC(=O)c2cc(S(=O)(=O)N3CCN(c4cccc(Cl)c4)CC3)ccc2F)cc1F,-4.95% (inactive)
21,O=C(COc1ccc(CO)cc1)Nc1ccc(Cl)c(Cl)c1,-15.9% (inactive)
22,Cc1nc2sc(C(c3ccc([N+](=O)[O-])cc3)N3CC(C)CC(C)C3)c(O)n2n1 (centres undefined),21.1% (inactive)
23,O=[N+]([O-])/C=C\c1ccc(N2CCCCC2)cc1,31.3% (inactive)

row,Structure (SMILES),inhibition
1,CN1CCN(C(=O)c2ccc(-c3ccc(C(=O)NCCOc4ccccc4)s3)cc2)CC1,-10.2% (inactive)
2,COc1ccc(S(=O)(=O)CCC(=O)Nc2ccc(C)cc2Br)cc1,-9.1% (inactive)
3,FC(F)(F)c1ccc(Cn2cnc3c(NCc4nc5ccccc5[nH]4)nc(Cl)nc32)cc1,-2.85% (inactive)
4,CCOc1ccc(-c2nc(-c3cccc([N+](=O)[O-])c3)no2)cc1,-19.3% (inactive)
5,CCCCN(C)Cc1c(O)c(Cl)cc2c(C)cc(=O)oc12,6.72% (inactive)
6,COc1ccc(C(=O)N/C(=C/c2ccc(Cl)cc2)C(N)=O)cc1,-2.4% (inactive)
7,Cc1noc(C)c1NC(=O)N1CCC2(CC1)OCc1ccccc1O2,-5.79% (inactive)
8,COC(=O)C1=C(C)N(CC2CCCO2)C(=O)/C1=C\c1cc(C)n(-c2cccc(C)c2)c1C (centres undefined),0.89% (inactive)
9,Cc1cc(C(=O)NC(C)c2ccccc2)c2ccccc2n1 (centres undefined),5.1% (inactive)
10,Cc1cc(CNC(=O)c2cc(COc3ccc4ncccc4c3)on2)nn1C,12.1% (inactive)
11,CCOc1cc(C(=O)OCc2cc(C(C)=O)ccc2OC)cc(OCC)c1OCC,-5.65% (inactive)
12,COc1ccccc1OCC(=O)Nc1ncc(Cc2cccc(C)c2)s1,3.43% (inactive)
13,CCN(CC)C(=O)c1sc(NC(=O)c2c(-c3ccccc3)noc2C)c(C(=O)OC(C)C)c1C,2.03% (inactive)
14,Oc1ccc2ccccc2c1/C=N/Nc1nccnc1Cl,-25.8% (inactive)
15,O=C(NNc1ncc([N+](=O)[O-])cc1[N+](=O)[O-])c1ccncc1,6.87% (inactive)
16,O=C(COc1ccc(Cl)c(Cl)c1)NC(Cc1ccccc1)C(=O)O (centres undefined),9.8% (inactive)
17,CCOC(=O)CC1NCC2c3ccccc3CCN2C1=O (centres undefined),2.64% (inactive)
18,O=C1OCC2=C1C(c1ccc([N+](=O)[O-])cc1)c1cc3c(cc1N2)OCO3 (centres undefined),51.2% (active)
19,CS(=O)(=O)c1ncc(Cl)c(C(=O)Nc2nc3ccc(F)cc3s2)n1,-10.7% (inactive)
20,O=C(CN(c1cc(C(F)(F)F)ccc1Cl)S(=O)(=O)c1ccccc1)NCc1ccncc1,3.78% (inactive)
21,Cc1ncccc1-c1ncn(-c2ccc(Nc3nccc(-c4cc(F)cc(N5CCOCC5)c4)n3)cc2)n1,-3.6% (inactive)
22,CN(c1ccc2nc3ccccc3c(=O)n2n1)C1CCCCC1,89.7% (active)
23,COc1ccc(C(=O)N2CCC[C@@H]2[C@@H](O)c2cccs2)cc1Cn1cccn1,-11.1% (inactive)
